Potency and affinity values are given separately. Results filed as inconclusive are left out. Activity calls are given as the source filed them. Unless noted, the rule behind the calls is not given here.
Experiments:
[1] = RMG-1 ovarian cancer cell viability loss – cherry-pick, dose response (AID 687029;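 active = signal drop whose fitted half-maximal concentration is at most twice the top valid dose, in every test run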;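 note: cells exposed to compound for 96 hours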)
[2] = IOSE-T80 viability loss, PAX8-independent line – cell-based, cherry-pick, selectivity assay for PAX8 inhibitor project, dose response (AID 687032;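 active = fitted half-maximal concentration for viability loss no higher than twice the top valid dose, in every repeat run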;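 note: cells exposed to compound for 96 h before reading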)
[3] = CMV-driven luciferase expression suppression in HEK293 – cell-based, luminescence, dry powder, counter-screen for Pax8 inhibitor project, dose response (AID 743020;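 active = signal-lowering compounds whose fitted half-maximal concentration is at or below twice the top tested dose in every run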;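 note: HEK293 cells stably expressing the CMV luciferase reporter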)
[4] = general cell-killing toxicity readout – plate reader, dry powder samples, cytotoxicity control for PAX8 inhibitor project, dose response (AID 743021)
[5] = IGROV1 cell killing – plate reader, dry powder samples, PAX8 inhibitor project, dose response (AID 743043);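 note: more negative means fewer viable cells or more cytotoxicity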
[6] = toxicity toward immortalized ovarian surface epithelium – cell-based, plate reader, dry powder samples, cytotoxicity control for PAX8 inhibitor project, dose response (AID 743045);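 note: more negative values mean more cell killing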
[7] = A2780 cell killing – plate reader, dry powder samples, cytotoxicity control, dose response (AID 743046)

Measured: outcome

C[C@@H]1CN([C@@H](C)CO)C(=O)Cc2cc(NC(=O)Cc3cn(C)c4ccccc34)ccc2O[C@H]1CN(C)Cc1ccc(Oc2ccccc2)cc1
inactive: all assays above

Cc1ccc(S(=O)(=O)Nc2ccc3c(c2)C(=O)N([C@H](C)CO)C[C@H](C)[C@@H](CN(C)S(=O)(=O)c2ccc(Cl)cc2)OCCCC[C@H](C)O3)cc1
not listed: [7]
inactive: all other assays above

C[C@H]1CCCCO[C@@H](CN(C)Cc2ccc(C(F)(F)F)cc2)[C@@H](C)CN([C@@H](C)CO)C(=O)c2cc(NC(=O)Cc3ccccc3)ccc2O1
not listed: [7]
inactive: all other assays above

C[C@H]1CCCCO[C@H](CN(C)S(=O)(=O)c2ccc(F)cc2)[C@@H](C)CN([C@@H](C)CO)C(=O)c2cc(NS(=O)(=O)c3ccc(Cl)cc3)ccc2O1
inactive: all assays above

C[C@@H]1CCCCO[C@H](CN(C)S(=O)(=O)c2ccc(Cl)cc2)[C@@H](C)CN([C@@H](C)CO)C(=O)c2cc(NS(=O)(=O)c3ccc(F)cc3)ccc2O1
not listed: [7]
inactive: all other assays above

C[C@@H]1CN([C@H](C)CO)C(=O)CCCn2cc(nn2)CO[C@H]1CN(C)C(=O)Nc1ccc(-c2cccs2)cc1
inactive: all assays above

C[C@H](CO)N1C[C@H](C)[C@H](CN(C)Cc2ccc(C(F)(F)F)cc2)OCCCC[C@H](C)Oc2ccc(NC(=O)Nc3ccccc3)cc2C1=O
not listed: [7]
inactive: all other assays above

C[C@@H]1CCCCO[C@@H](CN(C)C(=O)Nc2ccc(C(F)(F)F)cc2)[C@H](C)CN([C@H](C)CO)C(=O)c2cc(NS(=O)(=O)c3ccc(Cl)cc3)ccc2O1
inactive: all assays above

Cc1ccc(S(=O)(=O)Nc2ccc3c(c2)C(=O)N([C@H](C)CO)C[C@H](C)[C@@H](CN(C)S(=O)(=O)c2cccs2)OCCCC[C@H](C)O3)cc1
not listed: [7]
inactive: all other assays above

C[C@@H](O)C#Cc1ccc2c(c1)O[C@H](CN(C)Cc1ccc(-c3ccccc3)cc1)[C@@H](C)CN([C@@H](C)CO)S2(=O)=O
inactive: all assays above

C[C@H]1CCCCO[C@H](CN(C)Cc2ccc(C(F)(F)F)cc2)[C@@H](C)CN([C@@H](C)CO)C(=O)c2cc(NS(=O)(=O)c3ccc(F)cc3)ccc2O1
inactive: all assays above

C[C@@H]1CCCCO[C@@H](CN(C)C(=O)Nc2cccc3ccccc23)[C@H](C)CN([C@H](C)CO)C(=O)c2cc(NS(=O)(=O)c3ccc(Cl)cc3)ccc2O1
not listed: [7]
inactive: all other assays above

COc1ccccc1-c1ccc2c(c1)[C@H]1[C@H](CCN1C(=O)C1CCCCC1)[C@@H](CO)N2
not listed: [7]
inactive: all other assays above

C[C@@H]1CN([C@H](C)CO)C(=O)c2cc(NC(=O)c3ccccc3)ccc2O[C@@H](C)CCCCO[C@@H]1CN(C)Cc1ccc(C(F)(F)F)cc1
inactive: all assays above

C[C@@H]1CN([C@H](C)CO)C(=O)c2cc(NC(=O)Nc3ccc(C(F)(F)F)cc3)ccc2O[C@@H](C)CCCCO[C@@H]1CN(C)Cc1ccc(Cl)c(Cl)c1
not listed: [7]
inactive: all other assays above

C[C@H](NC(=O)C[C@@H]1C[C@@H]2c3cc(NC(=O)Nc4ccc(C(F)(F)F)cc4)ccc3O[C@@H]2[C@@H](CO)O1)c1ccccc1
not listed: [7]
inactive: all other assays above

Cc1ccc(S(=O)(=O)Nc2ccc3c(c2)C(=O)N([C@H](C)CO)C[C@@H](C)[C@H](CN(C)C(=O)Nc2cccc4ccccc24)OCCCC[C@@H](C)O3)cc1
inactive: all assays above

C[C@@H]1CCCCO[C@@H](CN(C)Cc2ccc(C(F)(F)F)cc2)[C@H](C)CN([C@H](C)CO)C(=O)c2cc(NC(=O)Nc3ccccc3)ccc2O1
not listed: [7]
inactive: all other assays above

C[C@@H]1CCCCO[C@H](CN(C)C(=O)C2CCCCC2)[C@H](C)CN([C@@H](C)CO)C(=O)c2cc(NS(=O)(=O)c3ccc(Cl)cc3)ccc2O1
not listed: [7]
inactive: all other assays above

C[C@@H]1CCCCO[C@@H](CN(C)C(=O)NC2CCCCC2)[C@H](C)CN([C@@H](C)CO)C(=O)c2cc(NC(=O)Nc3ccc(C(F)(F)F)cc3)ccc2O1
not listed: [7]
inactive: all other assays above

C[C@H]1CN([C@@H](C)CO)S(=O)(=O)c2ccc(C#Cc3ccccc3F)cc2O[C@@H]1CN(C)CC1CCOCC1
not listed: [7]
inactive: all other assays above

C[C@H]1CCCCO[C@@H](CN(C)S(=O)(=O)c2cccs2)[C@@H](C)CN([C@@H](C)CO)C(=O)c2cc(NS(=O)(=O)c3ccc(Cl)cc3)ccc2O1
not listed: [7]
inactive: all other assays above

COc1ccc2c3c([nH]c2c1)[C@H](CO)N(C(=O)Nc1cccc(F)c1)CC31CCN(S(=O)(=O)c2cccc(C)c2)CC1
inactive: all assays above

C[C@@H]1CN([C@H](C)CO)S(=O)(=O)c2ccc(-c3ccc(C#N)cc3)cc2O[C@@H]1CN(C)Cc1cccc(F)c1
inactive: all assays above

Cc1noc(C)c1S(=O)(=O)Nc1ccc2c(c1)C(=O)N([C@H](C)CO)C[C@@H](C)[C@H](CN(C)C(=O)Nc1ccc(C(F)(F)F)cc1)OCCCC[C@@H](C)O2
inactive: all assays above

C[C@@H]1CN([C@@H](C)CO)S(=O)(=O)c2ccc(C#Cc3ccccc3F)cc2O[C@@H]1CN(C)C(=O)c1ccc2c(c1)OCO2
not listed: [7]
inactive: all other assays above

C[C@@H]1CN([C@H](C)CO)C(=O)c2cc(NC(=O)Nc3ccccc3)ccc2O[C@@H](C)CCCCO[C@H]1CN(C)C(=O)Nc1ccc(C(F)(F)F)cc1
inactive: all assays above

CC(=O)N1CCOc2ccc(S(=O)(=O)N3CCN(c4cccc(C(F)(F)F)c4)CC3)cc21
not listed: [7]
inactive: all other assays above

C[C@@H]1CN([C@H](C)CO)C(=O)c2cc(NC(=O)Nc3ccccc3)ccc2O[C@@H](C)CCCCO[C@@H]1CN(C)CC1CCCCC1
inactive: all assays above

C[C@H](CO)N1C[C@H](C)[C@@H](CN(C)Cc2ccc(C(F)(F)F)cc2)OCCCC[C@H](C)Oc2ccc(NC(=O)Nc3ccc(F)cc3)cc2C1=O
not listed: [7]
inactive: all other assays above

Cc1ccc(S(=O)(=O)N(C)C[C@H]2Oc3cc(C#Cc4ccncc4)ccc3S(=O)(=O)N([C@H](C)CO)C[C@H]2C)cc1
inactive: all assays above

C[C@H]1CCCCO[C@H](CN(C)C(=O)C2CCCCC2)[C@@H](C)CN([C@@H](C)CO)C(=O)c2cc(NS(=O)(=O)c3ccc(Cl)cc3)ccc2O1
inactive: all assays above

C[C@@H]1CCCCO[C@@H](CN(C)C(=O)c2ccccc2)[C@H](C)CN([C@H](C)CO)C(=O)c2cc(NC(=O)Nc3ccc(C(F)(F)F)cc3)ccc2O1
inactive: all assays above

COc1ccc(S(=O)(=O)Nc2ccc3c(c2)C(=O)N([C@@H](C)CO)C[C@H](C)[C@@H](CN(C)Cc2ccc(C(F)(F)F)cc2)OCCCC[C@@H](C)O3)cc1
not listed: [7]
inactive: all other assays above

C[C@@H]1CCCCO[C@H](CN(C)CC2CCCCC2)[C@H](C)CN([C@@H](C)CO)C(=O)c2cc(NC(=O)Nc3ccccc3)ccc2O1
inactive: all assays above

C[C@@H]1CN([C@H](C)CO)C(=O)c2cc(NC(=O)Cc3ccccc3)ccc2O[C@@H](C)CCCCO[C@@H]1CN(C)Cc1ccc(C(F)(F)F)cc1
inactive: all assays above

COc1ccc(-c2ccc3c(c2)[C@@H]2[C@@H](CCN2S(=O)(=O)c2ccc(OC)cc2)[C@@H](CO)N3C)cc1
inactive: all assays above

CC(C)CC1NC(=S)N(Cc2ccccc2)C1=O (stereo not given)
inactive: all assays above

C[C@H](CO)N1C[C@H](C)[C@H](CN(C)S(=O)(=O)c2ccc(Cl)cc2)OCCCC[C@H](C)Oc2ccc(NS(=O)(=O)c3ccc(Cl)cc3)cc2C1=O
inactive: all assays above
